“And” between values parts separate entries of the source, which are not always exact repeats. Identical values can stand only once. The source made the active and inactive calls.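 The calls were made as follows: active = thallium flux through the channel raised or lowered by more than 3 SD from vehicle-only wells, actives on both sides; inactive = the rest.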

The first test relates to R275C/beta1. The test is described as follows: modulators of BK channel variants, profiling panel, selectivity assay, cell-based, U2OS BacMam, thallium flux, beta subunits (AID 1259406).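 Also: initial slope of Thallos dye fluorescence rise after thallium is added; log ratio against the mean of 0.3% DMSO vehicle wells on the same plate.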 The following applies: at 30 µM.
With `CC12CC3CC(C)(C1)CC(N)(C3)C2`, the log fold change Tl+ flux was -0.0595 (inactive).

Consider `CC(=O)OCC(CCn1cnc2cnc(N)nc21)COC(C)=O`, for which the log fold change Tl+ flux was 0.0343 (inactive).

`S=c1nc[nH]c2nc[nH]c12`: the log fold change Tl+ flux is 0.0271 (inactive).

Consider `Oc1c(Cl)cc(Cl)c2cccnc12`, for which the log fold change Tl+ flux is 0.249 (active).

In the case of `CC1=NS(=O)(=O)c2cc(Cl)ccc2N1`, the log fold change Tl+ flux was 0.0109 (inactive).

Take `OC(Cn1cncn1)(Cn1cncn1)c1ccc(F)cc1F`: the log fold change Tl+ flux was 0.023 (inactive).

For `NCCc1ccc(O)c(O)c1`, the log fold change Tl+ flux is -0.0871 (inactive).

Regarding `CN=C(NC#N)NCCSCc1nc[nH]c1C`, the log fold change Tl+ flux was -0.0361 (inactive).

Take `COc1c(N2CCNC(C)C2)c(F)cc2c(=O)c(C(=O)O)cn(C3CC3)c12` (stereo not drawn): the log fold change Tl+ flux was 0.0168 (inactive).

As to `CC1COc2c(N3CCN(C)CC3)c(F)cc3c(=O)c(C(=O)O)cn1c23` (stereo not drawn), the log fold change Tl+ flux is -0.02 (inactive).

As to `O=C(C1CCCCC1)N1CC(=O)N2CCc3ccccc3C2C1` (stereo not drawn), the log fold change Tl+ flux was 0.0419 (inactive).

Take `CCc1cc(C(N)=S)ccn1`: the log fold change Tl+ flux was -0.00453 (inactive).

As to `CC1=C(/C=C/C(C)=C/C=C/C(C)=C/C(=O)O)C(C)(C)CCC1`, the log fold change Tl+ flux was 0.0531 (inactive).

As for `CCCCNc1cc(C(=O)O)cc(S(N)(=O)=O)c1Oc1ccccc1`, the log fold change Tl+ flux was 0.0319 (inactive).

Turning to `O=c1[nH]cnc2[nH]ncc12`, the log fold change Tl+ flux is 0.0222 (inactive).

Turning to `O=C1c2c(O)ccc(O)c2C(=O)c2c(NCCNCCO)ccc(NCCNCCO)c21`, the log fold change Tl+ flux is -0.052 (inactive).

Consider `O=C(O)c1cc(=O)c2c(OCC(O)COc3cccc4oc(C(=O)O)cc(=O)c34)cccc2o1`, for which the log fold change Tl+ flux is -0.0241 (inactive).

Turning to `CC(C)C(=O)Nc1ccc([N+](=O)[O-])c(C(F)(F)F)c1`, the log fold change Tl+ flux is -0.0165 (inactive).

Consider `CC(COc1ccccc1)N(CCCl)Cc1ccccc1` (stereo not drawn), for which the log fold change Tl+ flux is 0.0364 (inactive).

For `CCCc1nc2c(C)cc(-c3nc4ccccc4n3C)cc2n1Cc1ccc(-c2ccccc2C(=O)O)cc1`, the log fold change Tl+ flux is -0.0256 (inactive).

Regarding `CC(=O)CC(c1ccccc1)c1c(O)c2ccccc2oc1=O` (stereo not drawn), the log fold change Tl+ flux is -0.0262 (inactive).

Consider `NS(=O)(=O)c1cc2c(cc1Cl)NCNS2(=O)=O`, for which the log fold change Tl+ flux was 0.0065 (inactive).

For the compound `CS(=O)(=O)OCCCCOS(C)(=O)=O`, the log fold change Tl+ flux is -0.0312 (inactive).

On to `CCOC(=O)C1=C(C)NC(C)=C(C(=O)OC)C1c1cccc([N+](=O)[O-])c1` (stereo not drawn), for which the log fold change Tl+ flux was 0.00401 (inactive).

For the compound `COc1ccccc1OCCNCC(O)COc1cccc2[nH]c3ccccc3c12` (stereo not drawn), the log fold change Tl+ flux was 0.386 (active).

Take `O=C(O)CCCc1ccccc1`: the log fold change Tl+ flux was 0.0568 (inactive).

Turning to `NNCCc1ccccc1`, the log fold change Tl+ flux was 0.00562 (inactive).

As for `CC1Cc2ccccc2N1NC(=O)c1ccc(Cl)c(S(N)(=O)=O)c1` (stereo not drawn), the log fold change Tl+ flux is 0.0126 (inactive).

Consider `CC(C)Cc1ccc(C(C)C(=O)O)cc1` (stereo not drawn), for which the log fold change Tl+ flux is -0.00083 (inactive).

Turning to `N[C@@H]1CONC1=O`, the log fold change Tl+ flux was 0.00647 (inactive) and 0.0301 (inactive).

As to `CCN(Cc1ccncc1)C(=O)C(CO)c1ccccc1` (stereo not drawn), the log fold change Tl+ flux is 0.0151 (inactive).

As for `CCCc1cc(=O)[nH]c(=S)[nH]1`, the log fold change Tl+ flux is -0.00439 (inactive).

On to `O=C(O)c1cccnc1`, for which the log fold change Tl+ flux is -0.00198 (inactive).

`CC(C[N+](C)(C)C)OC(N)=O` (stereo not drawn): the log fold change Tl+ flux was 0.0122 (inactive).

Consider `COc1ccc(Cl)cc1C(=O)NCCc1ccc(S(=O)(=O)NC(=O)NC2CCCCC2)cc1`, for which the log fold change Tl+ flux was 0.142 (active).

`N[C@@H](Cc1cc(I)c(Oc2cc(I)c(O)c(I)c2)c(I)c1)C(=O)O`: the log fold change Tl+ flux is 0.0456 (inactive).

As for `CC1(C)O[C@@H]2[C@@H](CO[C@@]3(COS(N)(=O)=O)OC(C)(C)O[C@@H]23)O1`, the log fold change Tl+ flux is 0.0176 (inactive).

With `COCCOC(=O)C1=C(C)NC(C)=C(C(=O)OC(C)C)C1c1cccc([N+](=O)[O-])c1` (stereo not drawn), the log fold change Tl+ flux was -0.0169 (inactive).

For `NNC(=O)c1ccncc1`, the log fold change Tl+ flux is -0.00353 (inactive).

A further test concerns R275C/beta2Delta. The test is described as above. The following applies: at 30 µM.
Turning to `CC12CC3CC(C)(C1)CC(N)(C3)C2`, the log fold change Tl+ flux was 0.0488 (inactive).

With `CC(=O)OCC(CCn1cnc2cnc(N)nc21)COC(C)=O`, the log fold change Tl+ flux was -0.0321 (inactive).

On to `S=c1nc[nH]c2nc[nH]c12`, for which the log fold change Tl+ flux was -0.0376 (inactive).

Consider `Oc1c(Cl)cc(Cl)c2cccnc12`, for which the log fold change Tl+ flux was 0.0748 (inactive).

`CC1=NS(=O)(=O)c2cc(Cl)ccc2N1`: the log fold change Tl+ flux was 0.00734 (inactive).

With `OC(Cn1cncn1)(Cn1cncn1)c1ccc(F)cc1F`, the log fold change Tl+ flux is 0.0182 (inactive).

Consider `NCCc1ccc(O)c(O)c1`, for which the log fold change Tl+ flux was 0.0238 (inactive).

`CN=C(NC#N)NCCSCc1nc[nH]c1C`: the log fold change Tl+ flux is 0.00462 (inactive).

Regarding `COc1c(N2CCNC(C)C2)c(F)cc2c(=O)c(C(=O)O)cn(C3CC3)c12` (stereo not drawn), the log fold change Tl+ flux is 0.00178 (inactive).

For `CC1COc2c(N3CCN(C)CC3)c(F)cc3c(=O)c(C(=O)O)cn1c23` (stereo not drawn), the log fold change Tl+ flux is -0.03 (inactive).

For the compound `O=C(C1CCCCC1)N1CC(=O)N2CCc3ccccc3C2C1` (stereo not drawn), the log fold change Tl+ flux is -0.0208 (inactive).

As for `CCc1cc(C(N)=S)ccn1`, the log fold change Tl+ flux was -0.00222 (inactive).

Regarding `CC1=C(/C=C/C(C)=C/C=C/C(C)=C/C(=O)O)C(C)(C)CCC1`, the log fold change Tl+ flux is 0.0707 (inactive).

`CCCCNc1cc(C(=O)O)cc(S(N)(=O)=O)c1Oc1ccccc1`: the log fold change Tl+ flux is -0.0196 (inactive).

For the compound `O=c1[nH]cnc2[nH]ncc12`, the log fold change Tl+ flux was 0.0262 (inactive).

As for `O=C1c2c(O)ccc(O)c2C(=O)c2c(NCCNCCO)ccc(NCCNCCO)c21`, the log fold change Tl+ flux was -0.0164 (inactive).

With `O=C(O)c1cc(=O)c2c(OCC(O)COc3cccc4oc(C(=O)O)cc(=O)c34)cccc2o1`, the log fold change Tl+ flux is -0.0325 (inactive).

Regarding `CC(C)C(=O)Nc1ccc([N+](=O)[O-])c(C(F)(F)F)c1`, the log fold change Tl+ flux is 0.0539 (inactive).

For `CC(COc1ccccc1)N(CCCl)Cc1ccccc1` (stereo not drawn), the log fold change Tl+ flux is -0.0434 (inactive).

Take `CCCc1nc2c(C)cc(-c3nc4ccccc4n3C)cc2n1Cc1ccc(-c2ccccc2C(=O)O)cc1`: the log fold change Tl+ flux is -0.00129 (inactive).

`CC(=O)CC(c1ccccc1)c1c(O)c2ccccc2oc1=O` (stereo not drawn): the log fold change Tl+ flux was 0.0436 (inactive).

As to `NS(=O)(=O)c1cc2c(cc1Cl)NCNS2(=O)=O`, the log fold change Tl+ flux was -0.0287 (inactive).

In the case of `CS(=O)(=O)OCCCCOS(C)(=O)=O`, the log fold change Tl+ flux is 0.0365 (inactive).

Regarding `CCOC(=O)C1=C(C)NC(C)=C(C(=O)OC)C1c1cccc([N+](=O)[O-])c1` (stereo not drawn), the log fold change Tl+ flux was -0.0485 (inactive).

As to `COc1ccccc1OCCNCC(O)COc1cccc2[nH]c3ccccc3c12` (stereo not drawn), the log fold change Tl+ flux was 0.0657 (inactive).

`O=C(O)CCCc1ccccc1`: the log fold change Tl+ flux was -0.0698 (inactive).

For `NNCCc1ccccc1`, the log fold change Tl+ flux was -0.0402 (inactive).

In the case of `CC1Cc2ccccc2N1NC(=O)c1ccc(Cl)c(S(N)(=O)=O)c1` (stereo not drawn), the log fold change Tl+ flux was -0.00869 (inactive).

As to `CC(C)Cc1ccc(C(C)C(=O)O)cc1` (stereo not drawn), the log fold change Tl+ flux is -0.00841 (inactive).

For the compound `N[C@@H]1CONC1=O`, the log fold change Tl+ flux is 0.0216 (inactive) and -0.0265 (inactive).

In the case of `CCN(Cc1ccncc1)C(=O)C(CO)c1ccccc1` (stereo not drawn), the log fold change Tl+ flux is 0.0198 (inactive).

In the case of `CCCc1cc(=O)[nH]c(=S)[nH]1`, the log fold change Tl+ flux was -0.0158 (inactive).

In the case of `O=C(O)c1cccnc1`, the log fold change Tl+ flux was 0.0288 (inactive).

In the case of `CC(C[N+](C)(C)C)OC(N)=O` (stereo not drawn), the log fold change Tl+ flux is 0.00284 (inactive).

In the case of `COc1ccc(Cl)cc1C(=O)NCCc1ccc(S(=O)(=O)NC(=O)NC2CCCCC2)cc1`, the log fold change Tl+ flux is 0.0874 (inactive).

`N[C@@H](Cc1cc(I)c(Oc2cc(I)c(O)c(I)c2)c(I)c1)C(=O)O`: the log fold change Tl+ flux is 0.134 (active).

For the compound `CC1(C)O[C@@H]2[C@@H](CO[C@@]3(COS(N)(=O)=O)OC(C)(C)O[C@@H]23)O1`, the log fold change Tl+ flux was 0.0245 (inactive).

In the case of `COCCOC(=O)C1=C(C)NC(C)=C(C(=O)OC(C)C)C1c1cccc([N+](=O)[O-])c1` (stereo not drawn), the log fold change Tl+ flux is -0.0566 (inactive).

With `NNC(=O)c1ccncc1`, the log fold change Tl+ flux is 0.0339 (inactive).

Source of the values: PubChem BioAssay.
